In publication PMC7862700, “An all-to-all approach to the identification of sequence-specific readers for epigenetic DNA modifications on cytosine” one finds binding signal data, which are given here for one sequence.

Assay in all cases: DAPPL (digital affinity profiling via proximity ligation, sequencing); 10 mM Tris-HCl pH 7.5, 50 mM NaCl, 1 mM DTT, 4% glycerol, room temperature, 30 min; GST-TFs on glutathione beads, 16-mer random dsDNA library, 0.1% formaldehyde crosslink after washing; high values mean tight binding
One experiment concerns the target T1, FLI1 (Homo sapiens, UniProt Q01543 1-452).
T1 sequence: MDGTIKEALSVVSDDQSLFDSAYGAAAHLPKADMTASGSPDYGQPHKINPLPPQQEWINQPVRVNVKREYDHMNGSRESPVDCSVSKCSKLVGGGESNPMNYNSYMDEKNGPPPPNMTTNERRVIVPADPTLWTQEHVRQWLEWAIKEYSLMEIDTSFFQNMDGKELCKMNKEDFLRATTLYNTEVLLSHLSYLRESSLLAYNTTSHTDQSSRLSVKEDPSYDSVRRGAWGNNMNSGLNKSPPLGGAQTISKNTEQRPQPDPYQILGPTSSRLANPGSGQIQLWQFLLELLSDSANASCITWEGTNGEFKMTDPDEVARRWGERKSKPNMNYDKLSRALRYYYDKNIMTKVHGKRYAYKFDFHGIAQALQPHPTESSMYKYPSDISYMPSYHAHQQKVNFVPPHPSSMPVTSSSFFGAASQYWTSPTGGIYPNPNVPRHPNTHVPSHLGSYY
The conditions noted are these: protein: recombinant; tags: N-terminal GST; dsDNA, one strand shown. A digest of the protocol: (§1)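 The binding signal reported is, for every hexamer, its read frequency for a factor over its read frequency for the tag-only sample. Reads came from pools of yeast-expressed, GST-fused human transcription factors on glutathione beads, barcoded with DNA and mixed with that sample, which were incubated with 200 nmole of a random double-stranded 16-mer DNA library in Tris/NaCl/DTT/glycerol buffer at room temperature for 30 min. After washing, the pools were crosslinked with 0.1% formaldehyde, proximity-ligated with BsaI/T4 ligase for 1 h at 37 °C, PCR-amplified and sequenced on an Illumina NextSeq500.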

For the next experiment, the target named is T2, ELK1 (Homo sapiens, UniProt P19419 1-428).
T2 sequence: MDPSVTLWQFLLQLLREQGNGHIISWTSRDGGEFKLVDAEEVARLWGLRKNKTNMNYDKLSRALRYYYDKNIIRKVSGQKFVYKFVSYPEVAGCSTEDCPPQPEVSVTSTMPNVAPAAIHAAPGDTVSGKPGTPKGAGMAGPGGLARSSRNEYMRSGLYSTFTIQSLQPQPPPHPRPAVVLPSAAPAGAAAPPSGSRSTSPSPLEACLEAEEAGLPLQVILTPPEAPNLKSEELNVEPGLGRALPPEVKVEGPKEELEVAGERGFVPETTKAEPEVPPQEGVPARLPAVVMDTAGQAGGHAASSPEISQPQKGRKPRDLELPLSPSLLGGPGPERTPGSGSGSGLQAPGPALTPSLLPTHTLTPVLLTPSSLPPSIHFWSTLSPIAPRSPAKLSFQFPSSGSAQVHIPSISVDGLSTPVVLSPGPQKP
The note with it: protein: recombinant; tags: N-terminal GST; dsDNA, one strand shown. A digest of the protocol:
as §1

The target in a further experiment is T3, GABPA (Homo sapiens, UniProt Q06546 1-454).
T3 sequence: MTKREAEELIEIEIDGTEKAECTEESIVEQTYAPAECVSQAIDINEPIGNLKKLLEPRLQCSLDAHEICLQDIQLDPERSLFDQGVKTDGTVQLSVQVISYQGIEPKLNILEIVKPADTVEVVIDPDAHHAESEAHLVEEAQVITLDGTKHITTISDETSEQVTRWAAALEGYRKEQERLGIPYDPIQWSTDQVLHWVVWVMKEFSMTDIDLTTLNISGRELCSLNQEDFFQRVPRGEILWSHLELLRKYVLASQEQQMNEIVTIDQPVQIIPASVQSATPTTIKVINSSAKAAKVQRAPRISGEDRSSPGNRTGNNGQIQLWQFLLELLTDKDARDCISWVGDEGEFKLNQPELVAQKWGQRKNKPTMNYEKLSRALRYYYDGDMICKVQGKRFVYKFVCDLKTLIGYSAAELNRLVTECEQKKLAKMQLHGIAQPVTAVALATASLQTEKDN
The conditions noted are these: protein: recombinant; tags: N-terminal GST; dsDNA, one strand shown. A digest of the protocol: as §1

In a further experiment the target is T4, ERG (Homo sapiens, UniProt P11308 1-479).
T4 sequence: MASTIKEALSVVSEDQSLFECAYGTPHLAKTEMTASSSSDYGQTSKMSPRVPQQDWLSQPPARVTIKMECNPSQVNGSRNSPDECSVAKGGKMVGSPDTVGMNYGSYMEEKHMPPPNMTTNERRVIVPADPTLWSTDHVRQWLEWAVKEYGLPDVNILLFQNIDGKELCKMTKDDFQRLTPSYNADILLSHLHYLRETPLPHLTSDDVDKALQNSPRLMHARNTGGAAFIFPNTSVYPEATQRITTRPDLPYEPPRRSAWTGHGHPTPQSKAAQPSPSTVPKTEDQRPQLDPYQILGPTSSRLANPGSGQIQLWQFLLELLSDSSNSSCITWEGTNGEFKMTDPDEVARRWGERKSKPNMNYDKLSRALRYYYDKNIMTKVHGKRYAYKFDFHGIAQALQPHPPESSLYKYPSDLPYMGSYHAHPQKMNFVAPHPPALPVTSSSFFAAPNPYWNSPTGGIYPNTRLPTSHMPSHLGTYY
The note with it: protein: recombinant; tags: N-terminal GST; dsDNA, one strand shown. The procedure, abridged: as §1

The target in a further experiment is ELF1 (Homo sapiens, UniProt P32519 1-619). The conditions noted are these: protein: recombinant; tags: N-terminal GST; dsDNA, one strand shown. A digest of the protocol: as §1
The target in another experiment is T5, EHF (Homo sapiens, UniProt Q9NZC4 1-300).
T5 sequence: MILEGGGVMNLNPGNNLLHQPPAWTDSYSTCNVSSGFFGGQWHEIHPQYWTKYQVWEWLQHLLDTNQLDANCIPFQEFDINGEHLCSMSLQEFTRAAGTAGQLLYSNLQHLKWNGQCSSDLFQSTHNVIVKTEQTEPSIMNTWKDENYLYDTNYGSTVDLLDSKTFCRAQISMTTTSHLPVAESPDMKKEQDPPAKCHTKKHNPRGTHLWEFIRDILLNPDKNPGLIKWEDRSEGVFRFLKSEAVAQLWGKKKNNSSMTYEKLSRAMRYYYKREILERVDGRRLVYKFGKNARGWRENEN
The conditions noted are these: protein: recombinant; tags: N-terminal GST; dsDNA, one strand shown. A digest of the protocol:
as §1

A further experiment has as its target SPI1 (Homo sapiens, UniProt P17947 1-270). The conditions noted are these: protein: recombinant; tags: N-terminal GST; dsDNA, one strand shown. A digest of the protocol: as §1
A further experiment addresses SPIB (Homo sapiens, UniProt Q01892 1-262). The conditions noted are these: protein: recombinant; tags: N-terminal GST; dsDNA, one strand shown. A digest of the protocol: as §1
The next experiment addresses T6, ELK3 (Homo sapiens, UniProt P41970 1-407).
T6 sequence: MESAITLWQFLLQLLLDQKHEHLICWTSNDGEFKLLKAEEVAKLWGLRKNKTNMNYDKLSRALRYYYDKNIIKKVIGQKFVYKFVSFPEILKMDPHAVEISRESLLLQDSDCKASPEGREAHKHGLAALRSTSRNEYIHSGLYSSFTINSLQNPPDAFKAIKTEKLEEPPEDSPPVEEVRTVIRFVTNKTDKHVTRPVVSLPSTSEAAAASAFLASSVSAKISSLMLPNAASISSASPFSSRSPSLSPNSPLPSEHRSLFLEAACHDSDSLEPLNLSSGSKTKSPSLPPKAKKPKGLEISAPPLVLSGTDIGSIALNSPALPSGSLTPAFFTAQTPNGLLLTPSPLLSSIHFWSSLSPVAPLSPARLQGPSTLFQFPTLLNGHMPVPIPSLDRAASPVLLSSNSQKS
The conditions noted are these: protein: recombinant; tags: N-terminal GST; dsDNA, one strand shown. The procedure, abridged: as §1

A further experiment deals with T7, FEV (Homo sapiens, UniProt Q99581 1-238).
T7 sequence: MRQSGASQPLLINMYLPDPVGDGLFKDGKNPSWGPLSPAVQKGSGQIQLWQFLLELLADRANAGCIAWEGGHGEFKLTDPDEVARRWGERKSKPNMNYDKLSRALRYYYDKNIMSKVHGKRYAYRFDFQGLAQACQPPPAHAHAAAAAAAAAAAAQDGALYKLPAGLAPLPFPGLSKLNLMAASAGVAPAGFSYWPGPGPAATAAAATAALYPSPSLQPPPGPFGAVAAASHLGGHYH
The conditions noted are these: protein: recombinant; tags: N-terminal GST; dsDNA, one strand shown. A digest of the protocol: as §1

Another experiment addresses ETV5 (Homo sapiens, UniProt P41161 1-510). The conditions noted are these: protein: recombinant; tags: N-terminal GST; dsDNA, one strand shown. A digest of the protocol: as §1
Another experiment addresses HSF1 (Homo sapiens, UniProt Q00613 1-529). The note with it: protein: recombinant; tags: N-terminal GST; chain copies: 3; dsDNA, one strand shown. A digest of the protocol:
as §1

The next experiment deals with T8, SPIC (Homo sapiens, UniProt Q8N5J4 1-248).
T8 sequence: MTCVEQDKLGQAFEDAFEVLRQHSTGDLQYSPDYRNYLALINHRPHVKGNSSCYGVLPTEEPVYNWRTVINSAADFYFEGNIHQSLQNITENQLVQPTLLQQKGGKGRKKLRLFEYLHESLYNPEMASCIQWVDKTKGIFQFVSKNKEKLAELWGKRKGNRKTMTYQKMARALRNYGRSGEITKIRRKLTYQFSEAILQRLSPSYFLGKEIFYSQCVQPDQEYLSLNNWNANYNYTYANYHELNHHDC
The conditions noted are these: protein: recombinant; tags: N-terminal GST; dsDNA, one strand shown. The procedure, abridged:
as §1

A further experiment has as its target ELF4 (Homo sapiens, UniProt Q99607 1-663). The conditions noted are these: protein: recombinant; tags: N-terminal GST; dsDNA, one strand shown. The procedure, abridged: as §1
A further experiment concerns the target T9, ELK4 (Homo sapiens, UniProt P28324-2 1-405).
T9 sequence: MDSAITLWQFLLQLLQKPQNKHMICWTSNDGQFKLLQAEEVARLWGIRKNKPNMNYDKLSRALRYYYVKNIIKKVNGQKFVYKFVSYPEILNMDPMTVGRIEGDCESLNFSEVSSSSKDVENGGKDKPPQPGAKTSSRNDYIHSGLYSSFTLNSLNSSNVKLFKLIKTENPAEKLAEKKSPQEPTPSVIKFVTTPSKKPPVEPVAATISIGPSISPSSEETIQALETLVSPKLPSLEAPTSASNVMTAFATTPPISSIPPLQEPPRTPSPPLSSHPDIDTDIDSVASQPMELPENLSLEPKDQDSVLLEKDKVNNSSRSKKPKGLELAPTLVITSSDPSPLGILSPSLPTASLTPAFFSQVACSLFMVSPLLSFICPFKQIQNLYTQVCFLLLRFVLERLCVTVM
The note with it: protein: recombinant; tags: N-terminal GST; dsDNA, one strand shown. The procedure, abridged: as §1

A further experiment concerns the target T10, ETV2 (Homo sapiens, UniProt O00321 1-342).
T10 sequence: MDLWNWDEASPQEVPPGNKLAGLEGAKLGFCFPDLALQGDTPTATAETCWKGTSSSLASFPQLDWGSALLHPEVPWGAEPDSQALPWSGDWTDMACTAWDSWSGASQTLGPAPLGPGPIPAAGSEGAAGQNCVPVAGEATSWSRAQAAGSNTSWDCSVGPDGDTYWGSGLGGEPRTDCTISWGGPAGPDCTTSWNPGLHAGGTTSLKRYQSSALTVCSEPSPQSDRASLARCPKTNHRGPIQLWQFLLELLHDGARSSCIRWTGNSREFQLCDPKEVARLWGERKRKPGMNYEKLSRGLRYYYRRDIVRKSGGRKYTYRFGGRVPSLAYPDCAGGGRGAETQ
The conditions noted are these: protein: recombinant; tags: N-terminal GST; dsDNA, one strand shown. A digest of the protocol: as §1

The target of another experiment is T11, ELF3 (Homo sapiens, UniProt P78545 1-371).
T11 sequence: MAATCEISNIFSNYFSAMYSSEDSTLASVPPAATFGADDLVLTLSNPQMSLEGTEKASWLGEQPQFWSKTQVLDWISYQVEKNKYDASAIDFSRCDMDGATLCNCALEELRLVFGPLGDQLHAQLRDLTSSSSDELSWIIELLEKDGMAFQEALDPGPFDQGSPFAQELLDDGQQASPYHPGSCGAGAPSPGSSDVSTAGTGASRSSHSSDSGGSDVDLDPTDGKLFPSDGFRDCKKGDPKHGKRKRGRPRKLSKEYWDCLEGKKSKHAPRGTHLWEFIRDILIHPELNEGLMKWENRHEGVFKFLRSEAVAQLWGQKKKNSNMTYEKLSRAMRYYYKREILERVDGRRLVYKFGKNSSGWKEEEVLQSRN
The conditions noted are these: protein: recombinant; tags: N-terminal GST; dsDNA, one strand shown. The procedure, abridged: as §1

The target in another experiment is CRX (Homo sapiens, UniProt O43186 1-299). The conditions noted are these: protein: recombinant; tags: N-terminal GST; dsDNA, one strand shown. The procedure, abridged:
as §1

Another experiment has as its target ETV1 (Homo sapiens, UniProt P50549 1-477). The note with it: protein: recombinant; tags: N-terminal GST; dsDNA, one strand shown. A digest of the protocol: as §1

Sequence of ELF4 (Q99607 whole entry): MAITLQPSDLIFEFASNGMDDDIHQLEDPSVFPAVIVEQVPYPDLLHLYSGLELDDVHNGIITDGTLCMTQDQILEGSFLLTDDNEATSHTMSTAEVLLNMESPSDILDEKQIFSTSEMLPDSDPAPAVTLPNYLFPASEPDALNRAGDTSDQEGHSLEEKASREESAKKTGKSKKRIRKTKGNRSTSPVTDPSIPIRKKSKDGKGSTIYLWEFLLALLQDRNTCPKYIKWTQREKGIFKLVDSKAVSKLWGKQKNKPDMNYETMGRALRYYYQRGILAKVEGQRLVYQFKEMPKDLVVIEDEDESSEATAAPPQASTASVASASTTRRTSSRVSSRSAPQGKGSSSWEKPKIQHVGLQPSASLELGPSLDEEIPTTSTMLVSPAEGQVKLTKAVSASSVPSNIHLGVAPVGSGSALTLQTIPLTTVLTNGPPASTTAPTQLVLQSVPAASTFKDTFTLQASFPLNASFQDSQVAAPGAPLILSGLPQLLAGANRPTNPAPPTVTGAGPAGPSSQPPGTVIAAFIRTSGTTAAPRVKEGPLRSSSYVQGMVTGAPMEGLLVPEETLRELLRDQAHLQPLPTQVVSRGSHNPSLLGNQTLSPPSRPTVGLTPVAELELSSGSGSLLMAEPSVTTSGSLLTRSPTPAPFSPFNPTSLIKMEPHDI
Sequence of HSF1 (Q00613 whole entry): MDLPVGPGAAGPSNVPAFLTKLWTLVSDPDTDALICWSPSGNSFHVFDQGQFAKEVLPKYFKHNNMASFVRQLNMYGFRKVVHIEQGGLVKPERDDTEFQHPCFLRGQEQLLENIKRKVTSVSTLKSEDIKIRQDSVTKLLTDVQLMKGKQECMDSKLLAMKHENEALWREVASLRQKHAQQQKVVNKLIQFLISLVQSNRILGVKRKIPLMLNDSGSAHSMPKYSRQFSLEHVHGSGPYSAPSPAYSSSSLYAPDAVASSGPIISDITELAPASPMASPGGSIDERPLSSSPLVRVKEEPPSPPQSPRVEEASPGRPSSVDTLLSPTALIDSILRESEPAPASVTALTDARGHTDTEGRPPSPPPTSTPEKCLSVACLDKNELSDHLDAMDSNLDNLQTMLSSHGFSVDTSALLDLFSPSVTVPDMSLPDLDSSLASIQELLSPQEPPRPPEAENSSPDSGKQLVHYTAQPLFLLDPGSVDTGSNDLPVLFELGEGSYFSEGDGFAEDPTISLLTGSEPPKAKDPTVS
Sequence of ETV5 (P41161 whole entry): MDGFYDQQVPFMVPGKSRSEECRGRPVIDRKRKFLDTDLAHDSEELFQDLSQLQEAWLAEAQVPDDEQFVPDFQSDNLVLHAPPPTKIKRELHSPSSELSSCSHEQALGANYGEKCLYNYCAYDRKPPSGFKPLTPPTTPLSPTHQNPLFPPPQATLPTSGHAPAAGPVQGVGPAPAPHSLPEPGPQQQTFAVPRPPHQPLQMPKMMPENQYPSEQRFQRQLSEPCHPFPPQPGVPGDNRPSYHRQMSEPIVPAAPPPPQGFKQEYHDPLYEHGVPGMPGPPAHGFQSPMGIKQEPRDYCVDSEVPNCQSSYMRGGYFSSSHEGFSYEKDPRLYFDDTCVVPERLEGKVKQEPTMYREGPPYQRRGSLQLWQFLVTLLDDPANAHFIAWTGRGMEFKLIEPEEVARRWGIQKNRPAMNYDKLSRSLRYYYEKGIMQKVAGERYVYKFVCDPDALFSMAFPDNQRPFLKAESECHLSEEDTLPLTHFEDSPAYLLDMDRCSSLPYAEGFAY
Sequence of ELF1 (P32519 whole entry): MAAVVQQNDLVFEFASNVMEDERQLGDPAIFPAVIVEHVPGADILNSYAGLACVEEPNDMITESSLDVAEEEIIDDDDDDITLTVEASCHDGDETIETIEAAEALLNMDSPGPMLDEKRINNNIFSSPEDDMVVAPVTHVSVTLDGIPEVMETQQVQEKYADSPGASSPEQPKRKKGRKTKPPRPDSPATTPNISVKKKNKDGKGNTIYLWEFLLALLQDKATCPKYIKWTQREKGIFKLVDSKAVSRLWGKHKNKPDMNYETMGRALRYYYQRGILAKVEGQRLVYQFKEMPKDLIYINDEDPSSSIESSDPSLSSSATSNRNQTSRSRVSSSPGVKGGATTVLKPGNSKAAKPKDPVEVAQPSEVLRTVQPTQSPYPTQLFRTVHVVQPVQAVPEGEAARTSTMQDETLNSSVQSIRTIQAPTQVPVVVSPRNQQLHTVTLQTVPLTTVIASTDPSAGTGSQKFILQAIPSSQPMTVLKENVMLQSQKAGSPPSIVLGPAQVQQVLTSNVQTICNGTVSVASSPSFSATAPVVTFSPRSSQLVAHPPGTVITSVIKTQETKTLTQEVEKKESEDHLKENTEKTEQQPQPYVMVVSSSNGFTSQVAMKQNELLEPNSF
Sequence of CRX (O43186 whole entry): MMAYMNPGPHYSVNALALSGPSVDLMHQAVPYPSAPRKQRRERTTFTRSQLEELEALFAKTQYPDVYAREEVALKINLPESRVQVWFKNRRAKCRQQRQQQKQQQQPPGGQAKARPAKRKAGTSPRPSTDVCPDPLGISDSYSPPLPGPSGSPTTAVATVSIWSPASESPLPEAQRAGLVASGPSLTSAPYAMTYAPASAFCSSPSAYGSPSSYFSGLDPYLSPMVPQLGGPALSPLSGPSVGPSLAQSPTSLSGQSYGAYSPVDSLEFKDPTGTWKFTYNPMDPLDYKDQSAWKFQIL
Sequence of ETV1 (P50549 whole entry): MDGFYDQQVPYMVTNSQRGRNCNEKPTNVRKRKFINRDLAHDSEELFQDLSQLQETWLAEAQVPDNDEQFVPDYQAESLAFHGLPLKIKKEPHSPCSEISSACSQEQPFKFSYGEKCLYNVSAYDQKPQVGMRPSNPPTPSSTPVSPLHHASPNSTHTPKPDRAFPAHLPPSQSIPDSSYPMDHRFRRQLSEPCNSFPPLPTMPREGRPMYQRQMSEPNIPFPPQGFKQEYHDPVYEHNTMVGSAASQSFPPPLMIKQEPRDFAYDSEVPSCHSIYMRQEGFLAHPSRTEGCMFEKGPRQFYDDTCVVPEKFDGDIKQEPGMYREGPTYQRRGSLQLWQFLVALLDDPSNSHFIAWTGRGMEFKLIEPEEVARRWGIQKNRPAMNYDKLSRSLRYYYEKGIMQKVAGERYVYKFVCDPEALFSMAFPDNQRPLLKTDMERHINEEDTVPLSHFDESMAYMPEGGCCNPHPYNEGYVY
Sequence of SPIB (Q01892 whole entry): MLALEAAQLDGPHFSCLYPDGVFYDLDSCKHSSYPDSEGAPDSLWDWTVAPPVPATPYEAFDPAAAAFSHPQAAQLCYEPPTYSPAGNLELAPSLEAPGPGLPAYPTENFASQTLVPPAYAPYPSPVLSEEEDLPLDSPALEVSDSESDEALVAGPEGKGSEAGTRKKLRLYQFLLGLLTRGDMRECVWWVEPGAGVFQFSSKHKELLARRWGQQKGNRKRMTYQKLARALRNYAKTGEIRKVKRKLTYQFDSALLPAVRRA

As to TCTGTT, the binding signal was 1.41 fold enrichment (6-mer frequency, TF over GST control) with FLI1; 1.47 fold enrichment (6-mer frequency, TF over GST control) with ELK1; 1.24 fold enrichment (6-mer frequency, TF over GST control) in the experiment with GABPA; 1.42 fold enrichment (6-mer frequency, TF over GST control) with ERG; 1.42 fold enrichment (6-mer frequency, TF over GST control) with ELF1; 1.45 fold enrichment (6-mer frequency, TF over GST control) in the experiment with EHF. The binding signal in the experiment with SPI1 is 1.43 fold enrichment (6-mer frequency, TF over GST control); with SPIB, 1.33 fold enrichment (6-mer frequency, TF over GST control); with ELK3, 1.15 fold enrichment (6-mer frequency, TF over GST control); in the experiment with FEV, 1.29 fold enrichment (6-mer frequency, TF over GST control); with ETV5, 1.27 fold enrichment (6-mer frequency, TF over GST control); in the experiment with HSF1, 1.43 fold enrichment (6-mer frequency, TF over GST control). In addition, the binding signal in the experiment with SPIC was 1.31 fold enrichment (6-mer frequency, TF over GST control); in the experiment with ELF4, 1.39 fold enrichment (6-mer frequency, TF over GST control); with ELK4 it was 1.25 fold enrichment (6-mer frequency, TF over GST control); with ETV2 it was 1.3 fold enrichment (6-mer frequency, TF over GST control); in the experiment with ELF3, 1.53 fold enrichment (6-mer frequency, TF over GST control); with CRX it was 1.27 fold enrichment (6-mer frequency, TF over GST control). For the same sequence, the binding signal with ETV1 was 1.41 fold enrichment (6-mer frequency, TF over GST control).
